# High-throughput results deposited in PubChem by National Center for Advancing Translational Sciences (NCATS).
# NPSR antagonist – qHTS Assay for Antagonists of the Neuropeptide S Receptor: cAMP Signal Transduction; Q6W5P4; CHO-NPSR cells, cAMP TR-FRET, antagonist mode; Potency, µM (highest dose often 38.3 µM), inactives show top-dose activity change, negative = inhibition, usual class: inhibitors; actives 1% (n = 220,000); AID 1461, 2008; also: potency is read from the fitted curve at half-maximal effect; nearly all actives have a fitted effect of over 50% in size
# Target sequence (Q6W5P4 whole entry, looked up): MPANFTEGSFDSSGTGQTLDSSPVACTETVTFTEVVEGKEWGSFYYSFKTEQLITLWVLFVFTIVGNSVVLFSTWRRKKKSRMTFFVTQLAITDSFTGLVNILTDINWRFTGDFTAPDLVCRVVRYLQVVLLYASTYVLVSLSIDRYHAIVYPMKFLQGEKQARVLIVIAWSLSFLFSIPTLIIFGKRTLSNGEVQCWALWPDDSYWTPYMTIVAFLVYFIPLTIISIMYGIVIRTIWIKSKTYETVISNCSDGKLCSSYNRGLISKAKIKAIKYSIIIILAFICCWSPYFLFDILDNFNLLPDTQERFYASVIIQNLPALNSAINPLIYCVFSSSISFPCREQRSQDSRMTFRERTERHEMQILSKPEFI
# HPGD block – qHTS Assay for Inhibitors of HPGD (15-Hydroxyprostaglandin Dehydrogenase). Potency, µM, without a hit: top-dose activity change, negative = inhibition, hits mostly inhibitors. actives 4.3% (n = 150,000). AID 894, 2007. purified HPGD, NADH fluorescence kinetic, PGE2 substrate. 15-hydroxyprostaglandin dehydrogenase [NAD(+)] (Homo sapiens), P15428; active = well fitted inhibition curve with a large enough effect, not every such curve was filed as active; inconclusive = small, poorly fitted or top-dose-only effect, or another doubt; inactive = no such curve, though single readings can be large or run the other way; also: potency is read from the fitted curve at half-maximal effect
#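 NADH formation kinetics: reaction with 30 uM PGE2 and 1 mM NAD+ (final), 20 nM enzyme, Tris-HCl pH 8 with Tween 20, after 15 min compound preincubation at room temperature. Fluorescence change, last versus first of five reads.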
# ALDH1A1 block – qHTS Assay for Inhibitors of Aldehyde Dehydrogenase 1 (ALDH1A1) | Aldehyde dehydrogenase 1A1 (Homo sapiens), P00352 | Purified ALDH1A1, NADH fluorescence, propionaldehyde substrate | Potency, µM (doses to about 75.3 µM), inactives show top-dose activity, negative = inhibition, actives largely listed as inhibitors | actives 7.3% (n = 220,000); active = well fitted inhibition curve with a large enough effect, not every such curve was filed as active; inconclusive = small, poorly fitted or top-dose-only effect, or another doubt; inactive = no such curve, though single readings can be large or run the other way;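 also: potency is read from the fitted curve at half-maximal effect; plate controls were no enzyme wells and a reference inhibitor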
# IMPase inh – qHTS Assay for Identifying the Cell-Membrane Permeable IMPase Inhibitors; inhibition (IP1 accumulation), % at 46.1 µM; Inositol monophosphatase 1 (Rattus norvegicus), P97697; CHO-M1 cells, IP1 accumulation, HTRF TR-FRET ratio; 120,000 tested, under 10 active; active = well fitted curve in the direction sought with a large enough effect in the signal ratio, not every such curve was filed as active; inconclusive = small, poorly fitted or top-dose-only effect, or a change in a side signal; inactive = no such curve, though single readings can be large or run the other way; the % refers to the signal ratio;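 also: cells stimulated with carbachol in lithium chloride buffer; plate controls were DMSO basal wells for no effect and reference inhibitor wells for full effect; higher means more IMPase inhibition seen as more IP1 and lower FRET ratio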
#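 In this qHTS, compounds (final up to 46 uM) act on CHO-M1 cells that are then activated through the M1 receptor with carbachol, in pH 7.4 buffer containing 50 mM LiCl, for 30 min. IP1 accumulation is quantified by the IP-One immunoassay.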
# PNC assembly inh – High Content Assay for Compounds that inhibit the Assembly of the Perinucleolar Compartment | actives 3.1% (n = 140,000) | PC3M PTB-GFP, PNC prevalence imaging, 16 h; active compounds read low | activity change (PNC), negative = inhibition, % at 10 µM;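 active = readout at or below -70, meaning at least 70% loss of cells showing the perinucleolar compartment, a nuclear body marking cancer cells; inconclusive = readout between -30 and a set limit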;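 also: plate controls were DMSO wells for no effect and camptothecin positive control wells for full effect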
#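 Read-out is percentage of cells bearing a perinucleolar compartment, from automated 20x imaging of fixed, Hoechst-stained PC3M PTB-GFP cells. Cells were seeded 4 h, then exposed 16 h to compound (23 nl of library stock) in duplicate plates.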
# IMPase Li inh – qHTS Assay for Identifying the Cell-Membrane Permeable IMPase Inhibitors: Potentiation with Lithium. AID 1457, 2008. CHO-M1 cells, IP1 TR-FRET (IP-One), carbachol + lithium. actives 0.35% (n = 210,000). Potency, µM (top dose mostly 59.4 µM), inactives show at the top dose activity, negative = IMPase inhibition, usual class: inhibitors;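 also: IP1 builds up when IMPase is blocked and the TR-FRET signal falls; potency is read from the fitted curve at half-maximal effect; plate controls were basal vehicle for no effect and high inhibitor control for full effect; nearly all actives have a fitted effect of over 50% in size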
#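 Concentration–response in CHO-M1 cells, lithium-potentiated; 30 min at 37C. IP1 detected by competitive TR-FRET after 10 min lysis at RT. Hill-fitted AC50.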
# The depositor's hits bear a star; u = inconclusive; x = not tested or not shown; [ ] = dose if it differs, or a comment. Rows were chosen to be rich in hits. Some 11% of all compounds tested hit in one or more screens of this group. Unless noted, calls follow the shape of the dose curve; as a rule, active = well fitted curve in the direction sought with a large enough effect; inconclusive = small, poorly fitted or top-dose-only effect, or another doubt; inactive = no such curve, though single readings can be large; an effect the other way counts as inactive or inconclusive. Unless noted, % is scaled to controls: 0 for no effect and ±100 for the full control effect.
SMILES,NPSR antagonist,HPGD block,ALDH1A1 block,IMPase inh,PNC assembly inh,IMPase Li inh
CC(=O)C(Cc1ccc(Cl)nc1)(Cc1ccc(Cl)nc1)C(C)=O,-7.7%,x,16.0%,x,x,4.9%
COCc1cc(C)n(CC(=O)NC(C)c2ccccc2)c(=O)c1C#N (configuration not stated),5.3%[46.1 µM],u,u,-4.3,u,-0.8%[38.3 µM]
O=C(CN1C(=O)COc2ccccc21)Nc1ccc2c(c1)OCCO2,-9.0%[46.1 µM],-10.7%,-8.0%,-3.0,u,-17.1%[38.3 µM]
O=C(CCC1CCCCC1)NCc1cccs1,11.3%[46.1 µM],10µM*,-7.4%,-4.1,2.4,27.3%[38.3 µM]
COc1cc(CNc2ccc(N3CCCC3)cc2)ccc1OCc1ccccc1,-16.2%,-14.8%,7.94µM*,1.3,-8.7,18.1%
Cc1ccc(C(=O)O/N=C\c2ccc(N3CCCCC3)c([N+](=O)[O-])c2)cc1,-18.5%[46.1 µM],-16.3%,1.41µM*,-1.5,u,-10.7%[38.3 µM]
O=C(O)CC/C(=N/NC(=O)CNC(=O)Cc1ccc(Cl)cc1)c1ccccc1,10.1%,x,x,x,x,x
Cc1cccc(Cn2c(N3CCc4ccccc4C3)nc3c2c(=O)[nH]c(=O)n3C)c1,7.8%[46.1 µM],-3.7%,14.7%,u,-11.8,40.1%[38.3 µM]
Cc1ccccc1-c1n[nH]c(=S)n1/N=C/c1c(C)nn(-c2ccccc2)c1C,-27.7%,3.55µM*,-4.0%,-4.7,u,31.9%
Cc1cc(S(=O)(=O)N(Cc2ccccc2Cl)c2ccc3c(c2)CCC3)ccc1-n1cnnn1,-20.2%,-4.4%,5.01µM*,x,u,12.6%
COc1cc(CNn2nnnc2N)cc(Br)c1OCc1c(Cl)cccc1Cl,-13.7%[46.1 µM],15.8µM*,1.7%,0.4,21.3,29.7%[38.3 µM]
Cc1nc(-c2ccc(-n3nncc3-c3ccco3)cc2)cs1,48.3%,x,25.1µM*,x,x,x
O=C(N/N=C/c1ccncc1)c1cc([N+](=O)[O-])cc([N+](=O)[O-])c1O,-13.5%[46.1 µM],28.2µM*,u,7.5,u,-9.4%[38.3 µM]
Cn1c2ccc(F)cc2c2ncn(Cc3ccco3)c(=O)c21,-2.7%[46.1 µM],u,u,-2.9,56.9,9.5%[38.3 µM]
CCc1cc2c3c(c1)C(C)CC(C)(C)N3C(=O)/C2=C1\SC(=O)NC1=O (configuration not stated),55.6%,x,x,x,x,x
Cc1ccc(OC(C)C)c(CN(CCO)CCO)c1,1.9%[46.1 µM],-3.9%,-5.9%,4.7,-90.8*,-5.8%[38.3 µM]
CCS(=O)(=O)c1nnnn1-c1ccccc1S(C)(=O)=O,-20.3%[46.1 µM],-4.8%,u,-10.0,-116.6*,2.7%[38.3 µM]
Cc1c(C(=O)N2CCCCCC2)oc2ccccc12,-3.1%[46.1 µM],15.8µM*,-9.6%,0.0,25.6,18.3%[38.3 µM]
O=C1/C(=C/c2ccccc2)Nc2ccccc21,-12.6%[46.1 µM],17.8µM*,-7.6%,0.3,25.3,22.0%[38.3 µM]
Cc1ccc(/C=C2/NC(=O)N(Cc3ccccc3)C2=O)o1,-49.8%,25.1µM*,3.55µM*,x,-2.5,7.1%
CCOC(=O)c1cnc2ccc(OCC)cc2c1N1CCN(c2ccccc2OC)CC1,u,-10.0%,u,14.3,-12.4,19.9%[38.3 µM]
Cc1ccc(CNC(=O)COc2ccccc2-c2ccccc2)cc1,-15.6%,-11.8%,-10.2%,x,u,12.0%
CCOc1ccc2[nH]c(=O)c(CN(Cc3ccccc3OC)C(=O)c3ccccc3)cc2c1,-13.1%[46.1 µM],-16.6%,u,-4.5,-11.3,27.5%[38.3 µM]
CC1CCCN(C(=O)c2cc(F)c(F)cc2Cl)C1 (configuration not stated),-4.9%[46.1 µM],6.31µM*,3.7%,12.6,u,23.2%[38.3 µM]
